Compounds with a hit are over-represented: about 9.6% of the library has one in this group of screens.
INS promoter inh: TRM-6 insulin promoter activity inhibition | TRM-6 cells (human fetal islet line), insulin promoter-eGFP reporter, imaging; reporter expression induced with tamoxifen | inhibition, % at 2 µM | 0.9% of 130,000 active;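 active = inhibition above the mean plus 3 SD, with well images judged a real hit on visual review, cut at about 60% in these data, passing the limit was not always enough; inconclusive = inhibition over the cutoff but images rejected on review; inactive = inhibition not above the cutoff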
HCT116 PTEN-null: suppresses growth of cells with PTEN deletion; HCT116 PTEN-null viability, CellTiter-Glo, 60 h; stronger effect = lower value; viability, % at 10 µM; 1.2% of 140,000 active;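 active = viability at or below a set limit, 4 SD under the median of all tested compounds, cut at about 3.7% in these data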;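 note: PTEN knockout HCT116 line with beta catenin targeted HCT116 as companion control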
Autophagy HCS: modulators of autophagy | calls only at 10 µM (by protocol) | MEF GFP-LC3 puncta imaging; test concentration mostly 10 µM | 0.98% of 190,000 active | AID 463193;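 active = percentage of spot-positive cells more than 3 SD above its plate mean, without a fluorescence outlier flag or 80% toxicity; inconclusive = no clear call, values can overlap the other calls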;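 note: spot-positive cell cutoff set from DMSO-treated cells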
L major viab: Leishmania major promastigote growth inhibition; 9% of 200,000 active; AID 1063; inhibition, % at 10 µM; Leishmania major promastigotes, resazurin fluorescence viability; in the data active = inhibition above about 50%;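 note: promastigotes grown with compound for 44 hours at 28 °C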
bCat KO growth: beta-catenin-lacking colon tumor cell growth suppression | HCT116 beta-catenin knockout viability, CellTiter-Glo, 60 h; stronger effect = lower value | viability, % at 10 µM | 1.5% of 140,000 active | AID 818;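 active = viability at or under a set limit, the compound median less 4 SD, cut at about 6% in these data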;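 note: 0% = Hyamine 1622 control at 20 µM and 100% = untreated cell control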
Insulin prom up: MIN6 insulin promoter up-regulation. AID 1625. MIN6 insulin promoter-GFP reporter, high-content imaging; stronger effect = higher value. 0.3% of 190,000 active. z-score at 5 µM;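 active = z-score above 3 at 5 µM with at least 500 cells counted in the well; inconclusive = wells under 500 cells, flagged as cytotoxic or low count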
An asterisk follows results filed as active; i = inactive; ? = inconclusive; . = no result given; + = active, no number.

SMILES	INS promoter inh	HCT116 PTEN-null	Autophagy HCS	L major viab	bCat KO growth	Insulin prom up
CCOc1ccccc1CN1CCN(C/C=C/c2ccc(OC)cc2)CC1CCO (centres undefined)	.	.	i	30	.	-0.74
CC(=O)Nc1ccc2nc(-c3ccco3)[nH]c2c1	36	.	i	-3	.	0.2
COc1ccc(-c2cn[nH]c2-c2ccc(OCc3ccc(F)cc3)cc2O)cc1OC	.	.	.	.	.	0.13
CC(=O)Nc1ccc(C(=O)OCC(=O)c2cccc([N+](=O)[O-])c2)cc1	.	89	i	-8	82	.
Cc1cccc(-c2cc3nc4c(c(N5CCC6(CC5)OCCO6)n3n2)CCCC4)c1	-5	.	i	65*	.	.
COc1cc2cc(C(c3nnnn3C3CCCCC3)N(C)C3CCCCC3)c(=O)[nH]c2cc1OC (centres undefined)	.	49	i	72*	51	-0.35
O=C(CC1C(=O)N(c2ccccc2)C(=S)N1c1ccccc1)c1ccccc1 (centres undefined)	.	73	i	37	83	0.64
CC1C/C(=C/c2cccn2C)C(=O)/C(=C/c2cccn2C)C1 (centres undefined)	-92	11	i	86*	3.8*	.
COc1ccc(C(=O)CSc2nnc(C3CC3)n2N)cc1	-50	104	i	-7	88	0.06
O=C(Nc1ccccc1)Nc1cc(Cl)cc(Cl)c1	41	2.2*	i	4	2.0*	.
Cc1ccc(S(=O)(=O)N2CCCOC2CNC(=O)C(=O)NCCCn2ccnc2)cc1 (centres undefined)	20	91	i	-4	93	0.07
Cc1ccc(-n2c(SCC(=O)Nc3cccc(S(N)(=O)=O)c3)nc3ccccc32)cc1	6	56	i	78*	68	-0.23
CC(O)CNCCNCc1c(OCc2ccccc2)ccc2ccccc12 (centres undefined)	-110	38	i	101*	40	0.49
CCOc1ccc2nc(NC(=O)C(NS(=O)(=O)c3cccc4nsnc34)C(C)C)sc2c1 (centres undefined)	.	71	i	52*	84	-0.26
CCOC(=O)c1oc2ccc(S(=O)(=O)Nc3ccc4c(c3)n(C)c(=O)n4C)cc2c1C	-6	54	i	44	51	-0.91
CNc1cc(C)nc(-n2nc(C)cc2C)n1	43	93	i	-5	87	0.41
COC(=O)c1ccc(CNC(=O)c2c3c(nc4ccccc24)CCN(Cc2ccccc2)C3)cc1	-80	87	i	-1	90	0.17
Cc1ccc(Nc2nc3ccccc3[nH]2)nc1	13	73	i	101*	64	-0.52
Cc1sc(NC(=O)c2ccco2)c(C(c2cccnc2)N2CCCC2)c1C (centres undefined)	23	68	i	99*	70	0.14
Cn1c(=O)oc2cc(S(=O)(=O)N3CCN(c4ccc(F)cc4)CC3)ccc21	70*	85	i	60*	87	1.6
Cc1cc(C)cc(NC(=S)N(CCN2CCCCC2)Cc2ccco2)c1	-53	.	i	13	.	0.12
COc1ccc(OC)c(-n2c(SCC(=O)NCc3ccco3)nnc2-c2c[nH]c3ccccc23)c1	.	69	i	96*	79	-0.36
Cc1ccc(NC(=S)NCC(C)C)cc1	25	94	i	78*	94	-0.2
O=C1CCCc2c1[nH]c1ccc(Cl)cc21	40	94	i	0	87	.
Cc1ccc(-c2cc(C(=O)N(C)Cc3cnn(C)c3C)c3cc(Br)ccc3n2)cc1	.	31	i	5	33	-0.91
SMILES	INS promoter inh	HCT116 PTEN-null	Autophagy HCS	L major viab	bCat KO growth	Insulin prom up
COc1ccc(-c2nc(NC(=O)c3ccc(OCC(=O)N4CCOCC4)c(OC)c3)sc2C)cc1	25	78	i	61*	86	0.45
Cc1cc(-c2nn(-c3ccccc3F)cc2CN2CCCC(C(N)=O)C2)c(C)s1 (centres undefined)	.	.	i	-2	.	-0.36
CCc1ccc2[nH]c3nc(SCc4nnc(-c5ccccc5)o4)nnc3c2c1	.	.	.	.	.	-0.06
Cc1ccc(SCC(=O)N2CCC(C(N)=O)CC2)cc1	61	.	i	-3	.	-0.54
CCc1nc(C)cn1S(=O)(=O)c1cc(Br)c(C)cc1OC	-6	88	i	99*	93	0.25
CCc1nc(C)cn1S(=O)(=O)c1cc(C)c(OC)c(C)c1C	9	54	i	93*	38	.
NC(=O)CC1(CC(=O)O)CCCCC1	50	97	i	-4	103	1.3
Cc1nn(C(C)C(=O)Nc2ccc3c(c2)OCO3)c(C)c1[N+](=O)[O-] (centres undefined)	.	.	i	-3	.	-0.83
Cc1ccc(S(=O)(=O)Nc2ccccc2/C=N/c2nc3ccccc3n2C(C)C)cc1	11	71	i	58*	83	-0.49
COc1ccc(N2CCN(C(=O)CSc3ccccc3)CC2)cc1	19	81	i	-2	89	-1.1
COc1cc(CNc2ccc(CNc3ncn[nH]3)cc2)cc(Cl)c1OCc1ccccc1	.	68	i	8	66	0.5
COc1ccc(-c2cc(C(F)F)n3ncc(C(=O)N4CCc5ccccc54)c3n2)cc1	-107	.	i	29	.	-1.3
COc1ccc(NC(=S)NC2CCCCCC2)c(OC)c1	22	83	i	77*	81	-0.46
O=c1c2ccccc2c(C=NC2CCN(Cc3ccccc3)CC2)c(O)n1Cc1ccc2c(c1)OCO2	.	.	i	87*	.	-0.31
Cn1ccc(=S)c2ccccc21	89*	.	i	88*	.	.
O=C(CN(c1ccc2c(c1)OCCO2)S(=O)(=O)c1ccccc1)NCc1ccc(Cl)cc1	-14	64	i	98*	66	0.1
O=C(Cn1cnc([N+](=O)[O-])n1)N/N=C/c1ccc2ccccc2c1	.	86	i	96*	96	0.35
O=C(N/N=C/c1ccccc1)c1ccc(CN2C(=O)c3cccc4cccc2c34)cc1	28	68	i	11	80	0.04
Cc1[nH]nc(-c2ccc(O)cc2O)c1-c1ccc(Cl)cc1	3	69	i	5	68	-1.5
O=C(C1CCN(S(=O)(=O)c2cccc3cccnc23)CC1)N1CCN(c2ccccn2)CC1	.	80	i	-2	71	-0.29
Cc1cccc(NC(=S)N=Nc2c(O)[nH]c3ccccc23)c1	-47	15	i	97*	16	-2.6
S=C(c1ccc(-c2cc(Cl)ccc2Cl)o1)N1CCCCC1	4	90	i	54*	84	-0.02
CC1CC2(NC(=O)NC2=O)C(C)CN1C (centres undefined)	-249	87	i	-4	97	.
Cn1c(=O)c2c(nc(NCCCN3CCOCC3)n2Cc2cccc(Cl)c2)n(C)c1=O	-8	.	i	98*	.	-0.3
